From PubChem BioAssay (NCATS)
Active and inactive are the calls of the source. Unless noted, calls come from the whole dose curve.

Experiments:
[1] = target: Estrogen receptor (Homo sapiens) (UniProt P03372); assay: qHTS assay for small molecule antagonists of estrogen receptor alpha signaling (AID 588513; active = well fitted curve in the direction sought with a large enough effect in the signal ratio, with a control signal flat, not every such curve was filed as active; inconclusive = small, poorly fitted or top-dose-only effect, or effect the other way, or a change in a side signal; inactive = no such curve, though single readings can be large or run the other way; the % refers to the signal ratio; note: potency is the fitted concentration of half-maximal effect)
How it was run: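 Antagonist mode: inhibition of 0.5 nM 17-beta-estradiol-driven beta-lactamase reporter in HEK 293 ER-alpha-UAS-bla cells, 18 h at 37C, CCF4 readout after 2 h at RT. Normalised to estradiol and DMSO; titration fitted to Hill.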

[2] = target: Glucocorticoid receptor (Homo sapiens) (UniProt P04150); assay: qHTS assay for small molecule agonists of glucocorticoid receptor signaling (AID 588532; active = well fitted curve in the direction sought with a large enough effect in the signal ratio, with a control signal flat; inconclusive = small, poorly fitted or top-dose-only effect, or a change in a side signal; inactive = no such curve, though single readings can be large or run the other way; the % refers to the signal ratio;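 note: 100% = dexamethasone at 0.1 µM and 0% = DMSO only wells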); details: HeLa MMTV-bla, beta-lactamase ratio, agonist, 18 h; activation: stronger effect = higher value, percent of dexamethasone control, DMSO zero
How it was run: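 Stimulation of a glucocorticoid response element-driven beta-lactamase gene was measured in HeLa cells. Responses were scaled between DMSO basal and 0.1 uM dexamethasone, then fitted for half-maximal stimulation.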

[3] = target: Peroxisome proliferator-activated receptor delta (Homo sapiens) (UniProt Q03181); assay: qHTS assay for small molecule agonists of peroxisome proliferator-activated receptor delta signaling (AID 588534);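 note: 0% = DMSO basal wells and 100% = positive control agonist at 10 µM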
How it was run: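 Agonist-mode beta-lactamase reporter readout (CCF4 dye, 2 h at RT) after 18 h at 37 °C exposure to a titration; Hill-equation fitting gave EC50 and maximal response.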

[4] = target: Peroxisome proliferator-activated receptor gamma (Homo sapiens) (UniProt P37231); assay: qHTS assay for small molecule agonists of peroxisome proliferator-activated receptor gamma signaling (AID 588536; active = well fitted curve in the direction sought with a large enough effect in the signal ratio, with a control signal flat, not every such curve was filed as active; inconclusive = small, poorly fitted or top-dose-only effect, or effect the other way, or a change in a side signal; inactive = no such curve, though single readings can be large or run the other way; the % refers to the signal ratio;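 note: 0% = DMSO basal wells and 100% = rosiglitazone at 2 µM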)
How it was run: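 Compound treatment: 16 h, 37 C, HEK293 GeneBLAzer cells. Detection: CCF4, 2 h RT. Values: Hill-fit EC50, efficacy as % of 2 uM rosiglitazone.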

[5] = target: Retinoic acid receptor RXR-alpha (Homo sapiens) (UniProt P19793); assay: qHTS assay for small molecule agonists of retinoid X receptor alpha signaling (AID 588544);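 note: 0% = DMSO basal wells and 100% = reference agonist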
[6] = target: Thyroid hormone receptor beta (Homo sapiens) (UniProt P10828); assay: qHTS assay for small molecule agonists of thyroid hormone receptor beta signaling (AID 588545)
How it was run: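 In this cell-based screen, titrated compounds act on HEK 293 cells held in medium with 2% charcoal/dextran FBS, NEAA and pyruvate for 18 hrs at 37 C. Responses are expressed relative to T3 (10 nM) as 100% and basal DMSO as 0%.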

[7] = qHTS assay for small molecule antagonists of retinoid X receptor alpha signaling (AID 588546; active = well fitted inhibition curve with a large enough effect in the signal ratio, with a control signal flat, not every such curve was filed as active; inconclusive = small, poorly fitted or top-dose-only effect, or effect the other way, or a change in a side signal; inactive = no such curve, though single readings can be large or run the other way; the % refers to the signal ratio;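 note: cells stimulated with 9-cis-retinoic acid as agonist; % is set by controls: 0 for no effect and ±100 for the full control effect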); details: HEK293T RXRa-UAS-bla, beta-lactamase ratio, antagonist mode; measured here: W530 green channel, cytotoxicity proxy
How it was run: (§1)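 Beta-lactamase reporter inhibition, read as CCF4 fluorescence ratio (ex 405, em 460/530 nm) after 2 h at RT. HEK293T UAS-bla cells, 2500/well, were stimulated with 9-cis-RA at 500 or 100 nM final alongside test compound for 18 h at 37 C.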

[8] = target: Retinoic acid receptor RXR-alpha (Homo sapiens) (UniProt P19793); assay: as above; details: HEK293T RXRa-UAS-bla, beta-lactamase ratio, antagonist mode
How it was run: as §1

[9] = qHTS assay for small molecule activators of the p53 signaling pathway (AID 651743; active = well fitted activation curve with a large enough effect in the signal ratio, not every such curve was filed as active; inconclusive = small, poorly fitted or top-dose-only effect, or a change in a side signal; the % refers to the signal ratio; note: series mostly up to about 92 µM; % of control where 0% means no effect); details: HCT-116 p53RE-bla, beta-lactamase FRET ratio, 16 h; activation: stronger effect = higher value
How it was run: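 Agonist-mode quantitative HTS in HCT-116 cells carrying a p53-response-element beta-lactamase reporter; 16 h compound treatment at 37 C, then FRET substrate loading for 2 h at room temperature and fluorescence read.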

[10] = qHTS assay for small molecule activators of the nuclear factor-kappa B (NF-kB) signaling pathway (AID 651749; active = well fitted activation curve with a large enough effect in the signal ratio; inconclusive = small, poorly fitted or top-dose-only effect, or a change in a side signal; the % refers to the signal ratio; note: series mostly up to about 77 µM; % of control where 0% means no effect); details: NF-kB-bla ME-180 cells, beta-lactamase FRET ratio, 16 h; activation: stronger effect = higher value
How it was run: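 Human ME-180 cervical cells with an NF-kB-bla construct; compounds added via 23 nL pin transfer, DMSO as vehicle; incubation 16 hr. Reporter activity measured by FRET disruption.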

[11] = target: Peroxisome proliferator-activated receptor alpha (Homo sapiens) (UniProt Q07869); assay: qHTS assay for small molecule agonists of the peroxisome proliferator-activated receptor alpha (PPARalpha) signaling pathway (AID 651778; active = well fitted curve in the direction sought with a large enough effect; inconclusive = small, poorly fitted or top-dose-only effect, or another doubt; inactive = no such curve, though single readings can be large; an effect the other way counts as inactive or inconclusive; note: % of control where 0% means no effect); details: PathHunter PPARalpha complementation, chemiluminescence, 6 h; max response: stronger effect = higher value
How it was run: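 Cells plated at 2,000/well and held overnight at 37 C, 5% CO2, then compound added by pin tool for 6 hr; after PathHunter detection reagent and 60 min at room temperature, chemiluminescence from enzyme complementation was read.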

[12] = qHTS assay for small molecule agonists of the antioxidant response element (ARE) signaling pathway measured by Nrf2-dependant transcriptional activity - cell viability counter screen (AID 720653; active = well fitted curve in the direction sought with a large enough effect in the repeat runs; inconclusive = weak or mixed curves; inactive = no such curve, though single readings can be large; an effect the other way counts as inactive or inconclusive; note: % is set by controls: 0 for no effect and ±100 for the full control effect); details: ARE-bla HepG2 viability, CellTiter-Glo ATP luminescence, 16 h; max response: stronger effect = lower value
How it was run: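 ARE-bla HepG2 cells (2,000/well) rested 5 hrs at 37C/5% CO2, then exposed to compounds in DMSO for 16 hrs. Viability was read in the same wells as intracellular ATP by luminescence, 30 min at room temperature after reagent addition.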

[13] = qHTS assay for cell viability of HEK293 cells (AID 743288; active = well fitted curve in the direction sought with a large enough effect; inconclusive = small, poorly fitted or top-dose-only effect, or another doubt; inactive = no such curve, though single readings can be large; an effect the other way counts as inactive or inconclusive; note: % is set by controls: 0 for no effect and ±100 for the full control effect; nearly all actives have a fitted effect of over 50% in size); details: ATP luminescence (CellTiter-Glo), 18 h; max response: stronger effect = lower value
How it was run: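 Readout is luciferase-coupled ATP content (CellTiter-Glo luminescence, 30 min room temperature) as a measure of metabolically competent cells. Parental HEK293 cells were plated 5 h or more before compound addition, then treated 18 h at 37 C.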

[14] = qHTS assay for cell viability of the p53RE-bla HCT-116 cell line (AID 743292; active = well fitted curve in the direction sought with a large enough effect; inconclusive = small, poorly fitted or top-dose-only effect, or another doubt; inactive = no such curve, though single readings can be large; an effect the other way counts as inactive or inconclusive; note: % is set by controls: 0 for no effect and ±100 for the full control effect; nearly all actives have a fitted effect of over 55% in size)
How it was run: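 Quantitative high-throughput format: compounds in DMSO were pinned onto p53RE-bla HCT-116 cells (4,000/well) and incubated 16 h at 37 C. Total intracellular ATP, read by CellTiter-Glo luminescence, reflects viable cell number.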

[15] = target: Nuclear receptor subfamily 1 group I member 2 (Rattus norvegicus) (UniProt Q9R1A7); assay: qHTS assay for small molecule activators of the rat pregnane X receptor (rPXR) signaling pathway (AID 651751; call rule not given here; note: 0% is about no effect); details: rPXR reporter cells, luciferase (One-Glo), 24 h
[16] = target: Estrogen receptor (Homo sapiens) (UniProt P03372); assay: qHTS assay for small molecule agonists of estrogen receptor alpha signaling (AID 588514);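 note: 0% = vehicle only and 100% = reference agonist; nearly all actives have a fitted effect of over 70% in size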
How it was run: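 EC50 and efficacy came from Hill fits of beta-lactamase reporter signal (CCF4 dye, 2 h at room temperature) scaled between DMSO and 20 nM 17-beta-estradiol. Agonist mode: HEK293 ER-alpha-UAS-bla cells in charcoal/dextran-stripped serum medium, 18 h compound exposure at 37 C.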

[17] = target: Vitamin D3 receptor (Homo sapiens) (UniProt P11473); assay: qHTS assay for small molecule antagonists of vitamin D receptor signaling (AID 588541);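 note: receptor activated by calcitriol during compound treatment; series mostly up to about 77 µM; % is set by controls: 0 for no effect and ±100 for the full control effect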
How it was run: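 VDR-UAS-bla HEK293T cells (2000/well, 2% charcoal-stripped FBS) were treated with titrated compounds plus 1-alpha,25-dihydroxyvitamin D3 (50 nM or 3 nM final) for 16 h at 37 C. CCF4 beta-lactamase fluorescence was read; Hill fits gave IC50.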

[18] = qHTS assay for environmental chemicals that activate the Aryl hydrocarbon Receptor (AhR) signaling pathway (AID 651777; active = well fitted curve in the direction sought with a large enough effect; inconclusive = small, poorly fitted or top-dose-only effect, or another doubt; inactive = no such curve, though single readings can be large; an effect the other way counts as inactive or inconclusive; note: % of control where 0% means no effect; nearly all actives have a fitted effect of over 15% in size); details: 1A2-DRE human hepatoma cells, luciferase, 24 h; activation: stronger effect = higher value
How it was run: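 AhR activation is scored as a rise in luciferase from a stable DRE–CYP1A2 promoter construct in human hepatoma cells. Treatment lasts 24 hr at 37 C; detection uses One-Glo after 30 min at room temperature.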

[19] = qHTS assay for small molecule agonists of the antioxidant response element (ARE) signaling pathway measured by Nrf2-dependant transcriptional activity (AID 720636; active = well fitted curve in the direction sought with a large enough effect in the repeat runs; inconclusive = weak or mixed curves; inactive = no such curve, though single readings can be large; an effect the other way counts as inactive or inconclusive;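 note: HepG2 cells with an ARE-driven luciferase reporter; % of control where 0% means no effect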)
How it was run: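 First, ARE-luc HepG2 cells attached for 6 hr at 37 C in 1% dialyzed FBS medium. Next, compound or DMSO was added and incubated 16 hr. Finally, ONE-Glo reagent was added and luminescence measured after 30 min.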

[20] = target: Vitamin D3 receptor (Homo sapiens) (UniProt P11473); assay: qHTS assay for small molecule agonists of vitamin D receptor signaling (AID 588543);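 note: 0% = DMSO basal and 100% = reference agonist control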
How it was run: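 Agonist-mode beta-lactamase reporter: HEK293T VDR-UAS-bla cells in charcoal-stripped 2% FBS, compound series 16 h 37 C, CCF4 2 h RT. EC50 from Hill fit, scaled against DMSO and 50 nM calcitriol control.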

Sequence of Retinoic acid receptor RXR-alpha (Homo sapiens) (P19793 whole entry, looked up): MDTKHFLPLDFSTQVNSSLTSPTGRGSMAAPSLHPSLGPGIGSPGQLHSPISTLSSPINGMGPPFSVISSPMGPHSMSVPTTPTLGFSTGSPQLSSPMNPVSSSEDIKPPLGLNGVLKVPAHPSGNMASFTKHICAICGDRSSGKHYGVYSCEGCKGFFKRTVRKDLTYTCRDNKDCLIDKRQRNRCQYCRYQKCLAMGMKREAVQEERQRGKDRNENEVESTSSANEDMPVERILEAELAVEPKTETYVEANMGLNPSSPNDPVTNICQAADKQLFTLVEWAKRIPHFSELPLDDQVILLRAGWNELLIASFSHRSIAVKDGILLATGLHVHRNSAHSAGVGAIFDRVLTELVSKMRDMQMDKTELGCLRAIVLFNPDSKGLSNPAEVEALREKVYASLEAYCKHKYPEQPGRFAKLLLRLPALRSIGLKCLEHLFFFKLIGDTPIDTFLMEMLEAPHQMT
Sequence of Vitamin D3 receptor (Homo sapiens) (P11473 whole entry, looked up): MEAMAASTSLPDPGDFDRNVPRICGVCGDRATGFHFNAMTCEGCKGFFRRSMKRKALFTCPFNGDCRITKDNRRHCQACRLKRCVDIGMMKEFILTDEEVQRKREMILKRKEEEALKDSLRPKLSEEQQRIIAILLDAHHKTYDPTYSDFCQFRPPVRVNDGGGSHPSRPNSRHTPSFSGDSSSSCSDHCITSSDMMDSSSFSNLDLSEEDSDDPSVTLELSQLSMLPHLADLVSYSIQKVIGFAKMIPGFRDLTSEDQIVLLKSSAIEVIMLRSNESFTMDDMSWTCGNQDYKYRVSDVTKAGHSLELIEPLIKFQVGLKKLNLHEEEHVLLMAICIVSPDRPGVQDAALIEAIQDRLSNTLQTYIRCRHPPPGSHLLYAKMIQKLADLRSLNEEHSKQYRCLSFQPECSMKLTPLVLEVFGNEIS
Sequence of Thyroid hormone receptor beta (Homo sapiens) (P10828 whole entry, looked up): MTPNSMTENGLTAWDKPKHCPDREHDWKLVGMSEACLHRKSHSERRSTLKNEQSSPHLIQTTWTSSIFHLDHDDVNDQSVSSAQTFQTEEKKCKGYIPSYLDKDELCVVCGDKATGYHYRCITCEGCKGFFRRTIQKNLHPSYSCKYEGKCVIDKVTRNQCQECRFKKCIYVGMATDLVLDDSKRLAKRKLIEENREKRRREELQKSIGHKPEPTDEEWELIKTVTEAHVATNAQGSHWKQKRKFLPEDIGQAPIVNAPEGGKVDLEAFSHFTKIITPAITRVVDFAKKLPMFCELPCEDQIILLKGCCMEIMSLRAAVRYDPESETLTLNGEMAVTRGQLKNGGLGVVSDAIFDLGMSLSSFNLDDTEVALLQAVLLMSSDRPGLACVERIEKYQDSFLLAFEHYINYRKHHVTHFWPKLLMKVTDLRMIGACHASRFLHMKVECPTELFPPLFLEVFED
Sequence of Peroxisome proliferator-activated receptor delta (Homo sapiens) (Q03181 whole entry, looked up): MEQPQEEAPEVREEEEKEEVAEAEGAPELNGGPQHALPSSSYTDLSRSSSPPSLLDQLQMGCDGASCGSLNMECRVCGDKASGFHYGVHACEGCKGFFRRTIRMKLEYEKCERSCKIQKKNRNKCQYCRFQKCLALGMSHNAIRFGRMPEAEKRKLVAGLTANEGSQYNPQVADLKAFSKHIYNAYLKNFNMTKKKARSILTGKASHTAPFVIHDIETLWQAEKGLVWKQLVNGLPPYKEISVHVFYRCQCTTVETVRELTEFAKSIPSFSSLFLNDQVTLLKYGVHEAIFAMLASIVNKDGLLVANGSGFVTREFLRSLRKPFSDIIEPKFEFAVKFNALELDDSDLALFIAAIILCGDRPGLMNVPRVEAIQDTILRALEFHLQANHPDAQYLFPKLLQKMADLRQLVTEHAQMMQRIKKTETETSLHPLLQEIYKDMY
Sequence of Glucocorticoid receptor (Homo sapiens) (P04150 whole entry, looked up): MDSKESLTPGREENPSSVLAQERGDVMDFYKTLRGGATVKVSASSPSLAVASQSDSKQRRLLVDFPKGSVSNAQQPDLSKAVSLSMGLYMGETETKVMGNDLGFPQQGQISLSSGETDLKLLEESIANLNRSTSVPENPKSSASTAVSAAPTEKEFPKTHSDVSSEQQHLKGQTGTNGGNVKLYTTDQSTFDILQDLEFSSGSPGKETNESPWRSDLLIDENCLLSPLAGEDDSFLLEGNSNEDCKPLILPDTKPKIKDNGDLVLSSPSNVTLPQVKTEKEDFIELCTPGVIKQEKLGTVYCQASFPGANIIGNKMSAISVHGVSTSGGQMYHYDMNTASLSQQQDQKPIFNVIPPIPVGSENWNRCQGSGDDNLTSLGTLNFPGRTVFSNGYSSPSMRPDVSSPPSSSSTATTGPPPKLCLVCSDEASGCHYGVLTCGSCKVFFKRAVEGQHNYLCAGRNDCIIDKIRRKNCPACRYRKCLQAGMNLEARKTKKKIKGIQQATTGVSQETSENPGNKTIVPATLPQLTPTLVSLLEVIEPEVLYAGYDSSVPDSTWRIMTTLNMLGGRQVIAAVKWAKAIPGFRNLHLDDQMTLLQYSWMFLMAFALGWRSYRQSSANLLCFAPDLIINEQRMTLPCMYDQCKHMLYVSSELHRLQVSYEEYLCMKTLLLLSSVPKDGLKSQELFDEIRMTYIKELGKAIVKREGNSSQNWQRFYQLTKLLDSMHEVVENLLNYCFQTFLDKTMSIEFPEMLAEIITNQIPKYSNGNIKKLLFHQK
Sequence of Peroxisome proliferator-activated receptor gamma (Homo sapiens) (P37231 whole entry, looked up): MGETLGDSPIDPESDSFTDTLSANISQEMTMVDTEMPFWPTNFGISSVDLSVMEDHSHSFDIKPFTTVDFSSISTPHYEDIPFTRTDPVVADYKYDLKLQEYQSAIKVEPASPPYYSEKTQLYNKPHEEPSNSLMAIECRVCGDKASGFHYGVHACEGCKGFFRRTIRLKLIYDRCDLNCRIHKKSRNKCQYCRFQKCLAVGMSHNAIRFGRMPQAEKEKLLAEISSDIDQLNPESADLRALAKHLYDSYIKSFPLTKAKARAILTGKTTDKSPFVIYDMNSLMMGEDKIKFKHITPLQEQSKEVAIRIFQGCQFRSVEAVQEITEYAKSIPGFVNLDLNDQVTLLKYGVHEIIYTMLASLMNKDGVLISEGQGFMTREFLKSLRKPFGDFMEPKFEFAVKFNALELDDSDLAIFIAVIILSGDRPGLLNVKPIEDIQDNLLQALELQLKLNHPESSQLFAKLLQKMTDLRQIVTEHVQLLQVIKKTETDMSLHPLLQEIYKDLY
Sequence of Estrogen receptor (Homo sapiens) (P03372 whole entry, looked up): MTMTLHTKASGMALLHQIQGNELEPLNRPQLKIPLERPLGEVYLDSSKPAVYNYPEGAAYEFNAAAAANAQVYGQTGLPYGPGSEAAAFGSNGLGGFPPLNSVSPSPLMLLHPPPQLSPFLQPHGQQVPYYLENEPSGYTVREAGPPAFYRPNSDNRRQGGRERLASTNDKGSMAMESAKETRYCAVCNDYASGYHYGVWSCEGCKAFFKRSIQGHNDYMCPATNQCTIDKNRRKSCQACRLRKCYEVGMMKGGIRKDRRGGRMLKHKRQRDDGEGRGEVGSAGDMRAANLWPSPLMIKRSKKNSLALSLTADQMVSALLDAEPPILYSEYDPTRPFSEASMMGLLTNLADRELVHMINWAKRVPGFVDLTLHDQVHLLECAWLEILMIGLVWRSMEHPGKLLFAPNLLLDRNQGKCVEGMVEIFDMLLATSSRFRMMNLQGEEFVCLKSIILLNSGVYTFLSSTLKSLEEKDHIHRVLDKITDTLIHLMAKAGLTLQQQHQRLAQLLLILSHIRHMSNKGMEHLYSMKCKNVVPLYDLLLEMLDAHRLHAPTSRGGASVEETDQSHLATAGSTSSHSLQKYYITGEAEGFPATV
Sequence of Nuclear receptor subfamily 1 group I member 2 (Rattus norvegicus) (Q9R1A7 whole entry, looked up): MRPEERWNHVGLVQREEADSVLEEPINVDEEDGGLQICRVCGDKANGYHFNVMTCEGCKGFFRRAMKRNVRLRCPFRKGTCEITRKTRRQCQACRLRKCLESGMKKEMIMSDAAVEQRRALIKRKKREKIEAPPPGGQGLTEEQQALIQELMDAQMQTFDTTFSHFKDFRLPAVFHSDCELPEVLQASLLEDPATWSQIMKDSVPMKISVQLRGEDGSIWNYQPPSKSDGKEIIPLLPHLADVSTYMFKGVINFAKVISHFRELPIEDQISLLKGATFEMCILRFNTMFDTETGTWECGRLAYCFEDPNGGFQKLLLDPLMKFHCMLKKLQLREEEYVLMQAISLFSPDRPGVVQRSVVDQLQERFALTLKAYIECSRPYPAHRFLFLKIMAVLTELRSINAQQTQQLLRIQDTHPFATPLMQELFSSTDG
Sequence of Peroxisome proliferator-activated receptor alpha (Homo sapiens) (Q07869 whole entry, looked up): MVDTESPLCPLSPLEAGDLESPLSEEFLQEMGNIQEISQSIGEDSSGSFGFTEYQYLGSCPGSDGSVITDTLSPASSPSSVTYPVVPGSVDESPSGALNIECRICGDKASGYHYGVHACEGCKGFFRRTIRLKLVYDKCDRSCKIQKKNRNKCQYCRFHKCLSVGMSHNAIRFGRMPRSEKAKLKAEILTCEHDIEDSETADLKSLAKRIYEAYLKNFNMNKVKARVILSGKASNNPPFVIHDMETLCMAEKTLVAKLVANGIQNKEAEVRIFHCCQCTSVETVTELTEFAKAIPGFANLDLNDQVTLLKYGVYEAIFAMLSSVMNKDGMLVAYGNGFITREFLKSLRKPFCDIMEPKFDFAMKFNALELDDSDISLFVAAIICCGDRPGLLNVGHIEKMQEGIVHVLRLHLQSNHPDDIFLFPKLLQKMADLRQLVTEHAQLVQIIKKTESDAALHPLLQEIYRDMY

COP(=S)(OC)Oc1c(Cl)cc(C)cc1Cl
-6.8%: max response [7]
inactive: Potency [1] | activation [2] 2.7% | outcome [3] | Potency [4] | Potency [5] | Potency [6] | max response [8] -12.7% | activation [9] 7.93% | activation [10] -0.0055% | max response [11] 5.67% | max response [12] -1.53% | max response [13] -18.5% | Potency [14] | max response [15] 1.76%

CC1=C(C(=O)Nc2ccccc2)SCCO1
inactive: Potency [16] | activation [2] -5.7% | outcome [3] | Potency [4] | Potency [17] | Potency [5] | Potency [6] | max response [8] -6.74% | activation [9] 1.21% | max response [11] -3.16% | max response [12] -4.21% | max response [13] -15.4% | Potency [14]
-5.88%: max response [7]

[Ga]#[As]
inactive: Potency [16] | activation [2] 4.24% | outcome [3] | Potency [4] | Potency [17] | Potency [5] | Potency [6] | max response [8] 6.85% | activation [9] -1.62% | activation [10] -0.5% | activation [18] 0.963% | Potency [19] | max response [12] -2.5% | max response [13] -2.89% | Potency [14] | max response [15] -5.29%
-11%: max response [7]

O=[N+]([O-])Nc1nccn1Cc1ccc(Cl)nc1
inactive: Potency [16] | activation [2] 0.289% | outcome [3] | Potency [4] | Potency [17] | Potency [5] | Potency [6] | max response [8] 5.37% | activation [9] -1.74% | activation [10] -1.97% | max response [11] -0.0433% | Potency [19] | max response [12] -10.2% | max response [13] -8% | Potency [14] | max response [15] -4.49%
-3.06%: max response [7]

CCSCCSP(=O)(OC)OC
-9.27%: max response [7]
inactive: Potency [16] | activation [2] 8.21% | outcome [3] | Potency [4] | outcome [20] | Potency [5] | Potency [6] | max response [8] -0.524% | activation [9] 2.18% | activation [10] -0.99% | activation [18] -0.526% | max response [11] -0.363% | Potency [19] | max response [12] -6.91% | max response [13] -1.87% | Potency [14] | max response [15] -1.46%

C=C1CC[C@H](O)C/C1=C/C=C1\CCC[C@]2(C)[C@@H]([C@H](C)CCCC(C)C)CC[C@@H]12
active: Potency [1] 15.8 µM [inconclusive]

COc1cc(OC)nc(NC(=O)NS(=O)(=O)c2ncccc2C(F)(F)F)n1
-9.13%: max response [7]
inactive: Potency [16] | activation [2] -18.1% | outcome [3] | Potency [4] | Potency [17] | Potency [5] | Potency [6] | max response [8] 2.48% | activation [9] -1.26% | activation [10] -0.0953% | activation [18] 1.17% | max response [11] -1.83% | Potency [19] | max response [12] -1.73% | max response [13] -6.81% | Potency [14] | max response [15] 0.924%

Clc1ccc([C@@]2(Cn3cncn3)C[C@@H](Br)CO2)c(Cl)c1
-15.6%: max response [7]
inactive: Potency [1] | activation [2] -12.1% | outcome [3] | Potency [4] | Potency [17] | outcome [20] | Potency [6] | max response [8] -32.6% | activation [9] -2.11% | activation [10] -2.08% | activation [18] 1.89% | max response [11] -2.47% | Potency [19] | max response [13] -20.7% | Potency [14]
